{
  "source": "PubChem BioAssay (EPA / NIEHS)",
  "note": "Activity calls are given as the source filed them. Rule for the calls: active = hit-call score of the fitted dose curve at least 0.9, where 1 is the maximum; inconclusive = response in the unintended direction; inactive = score below 0.9.",
  "data": [
    {"molecular_target": "Peroxisome proliferator-activated receptor gamma (Homo sapiens) (UniProt P37231)", "sequence (P37231 whole entry, looked up)": "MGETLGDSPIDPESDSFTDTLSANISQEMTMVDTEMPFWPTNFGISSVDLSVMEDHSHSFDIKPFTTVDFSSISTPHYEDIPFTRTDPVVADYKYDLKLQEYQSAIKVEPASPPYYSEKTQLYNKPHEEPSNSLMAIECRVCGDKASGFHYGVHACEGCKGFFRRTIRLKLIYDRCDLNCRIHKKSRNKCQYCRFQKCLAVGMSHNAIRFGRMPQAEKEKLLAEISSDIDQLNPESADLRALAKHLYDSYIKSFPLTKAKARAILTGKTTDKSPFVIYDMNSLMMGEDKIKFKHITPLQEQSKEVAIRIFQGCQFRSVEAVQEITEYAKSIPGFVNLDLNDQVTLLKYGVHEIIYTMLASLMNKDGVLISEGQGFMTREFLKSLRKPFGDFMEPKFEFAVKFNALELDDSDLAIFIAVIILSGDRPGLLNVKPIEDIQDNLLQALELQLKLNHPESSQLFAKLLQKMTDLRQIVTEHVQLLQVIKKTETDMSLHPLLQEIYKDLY", "test": "OT_PPARg_PPARgSRC1_1440: Odyssey Thera (OT) 24-hour Protein-Complementation Assay for Peroxisome Proliferator-activated Receptor Gamma/ SRC-1 Co-activator (AID 2283388);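 note: nuclear to cytoplasmic ratio of reconstituted Venus YFP fluorescence in fixed imaged cells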", "method": "OT_PPARg_PPARgSRC1_1440 is a cell-based assay that uses HEK293T, a human kidney cell line, with measurements taken at 24 hours after chemical dosing in a 384-well plate.OT_PPARg_PPARgSRC1_1440 is one of one assay component(s) measured or calculated from the OT_PPARg_PPARgSRC1_1440 assay. It is designed to make measurements of protein fragment complementation, a form of binding reporter, as detected with fluorescence intensity signals by Protein-fragment Complementation technology.Data from the assay component OT_PPARg_PPARgSRC1_1440 was analyzed into 1 assay endpoint. This assay endpoint, OT_PPARg_PPARgSRC1_1440, was analyzed in the positive analysis fitting direction relative to DMSO as the negative control and baseline of activity. Using a type of binding reporter, measures of receptor for gain-of-signal activity can be used to understand the binding at the pathway-level as they relate to the gene PPARG. Furthermore, this assay endpoint can be referred to as a primary readout, because the performed assay has only produced 1 assay endpoint. To generalize the intended target to other relatable targets, this assay endpoint is annotated to the nuclear receptor intended target family, where the subfamily is non-steroidal.\nThe OT PPARg/SRC-1 assay assessed receptor-chemical interactions using a rapidly maturing, intensely fluorescent mutant of YFP known as Venus, rationally dissected into two separate fragments. The fragments were obtained as follows: first, fragments coding for YFP1 and YFP2 (corresponding to amino acid residues 1-158 and 159-239 of the full length YFP, respectively) were generated by oligonucleotide synthesis (Blue Heron Biotechnology), and then PCR mutagenesis was used to generate the mutant fragments IFP1 and IFP2. Fusion constructs were transfected into HEK293T cells with a (Gly4Ser)2 linker between the PPARg/SRC-1 and YFP fragment genes to facilitate complementation when interacting proteins bring fragments into close proximity. The construct is transiently transfected in HEK293T cells 48 hours prior to treatment with test compounds. Cells are seeded into optical quality 384-well poly-D-lysine coated plates in MEM alpha medium (Invitrogen) supplemented with 10 percent FBS (Gemini Bio-Products) 1 percent penicillin and 1 percent streptomycin, and grown in 37C incubator equilibrated to 5 percent CO2. Cells are allowed to adhere for 24 hours prior to treatment with compounds of interest or controls for 24 hours. Cells are fixed in 4 percent formaldehyde and stained with Draq5 (BioStatus) to identify cells and subcellular compartment boundaries prior to signal detection. 8 Images per well were acquired on an Evotec Opera at 2 wavelengths (488 and 635nm), and the ratio of fluorescence in the nucleus relative to fluorescence in the cytoplasm (N/C Ratio) in the 488nm channel was calculated for a minimum of 350 cells per image.", "values": [
      {"smiles": "O=C(CCl)Nc1ccccc1", "outcome": "inactive"},
      {"smiles": "Oc1c(Br)cc(Br)cc1Br", "outcome": "inactive"},
      {"smiles": "COc1nn(C(=O)NS(=O)(=O)c2ccccc2OC(F)(F)F)c(=O)n1C", "outcome": "inactive"},
      {"smiles": "COC(=O)Nc1cccc(OC(=O)Nc2cccc(C)c2)c1", "outcome": "inactive"},
      {"smiles": "N#Cc1cccnc1", "outcome": "inactive"},
      {"smiles": "Cc1cc(Cl)ccc1OC(C)C(=O)O", "note": "(stereo not given)", "outcome": "inactive"},
      {"smiles": "O=C(O)COc1cc(Cl)c(Cl)cc1Cl", "outcome": "inactive"},
      {"smiles": "N#CCC#N", "outcome": "inactive"},
      {"smiles": "O=c1nc(O)n(Cl)c(=O)n1Cl", "outcome": "inactive"},
      {"smiles": "Cc1cc(Cl)ccc1OCCCC(=O)O", "outcome": "inactive"},
      {"smiles": "OCCCCO", "outcome": "inactive"},
      {"smiles": "Clc1cccc(Cl)c1", "outcome": "inactive"},
      {"smiles": "CCCSP(=S)(OCC)Oc1ccc(SC)cc1", "note": "(stereo not given)", "outcome": "inactive"},
      {"smiles": "COc1ccccc1N", "outcome": "inactive"},
      {"smiles": "CCOP(=S)(OCC)O/N=C(\\C#N)c1ccccc1", "outcome": "inactive"},
      {"smiles": "O=[N+]([O-])c1ccc(Cl)c([N+](=O)[O-])c1", "outcome": "inactive"},
      {"smiles": "CC(C)(C)c1ccccc1O", "outcome": "inactive"},
      {"smiles": "CCC[CH2][Sn]([Cl])([Cl])[CH2]CCC", "outcome": "inactive"},
      {"smiles": "CCOCn1c(-c2ccc(Cl)cc2)c(C#N)c(Br)c1C(F)(F)F", "outcome": "inactive"},
      {"smiles": "C=CCN=C=S", "outcome": "inactive"},
      {"smiles": "Clc1cccc(Cl)c1Cl", "outcome": "inactive"},
      {"smiles": "O=C(O)COc1ccc(Cl)cc1", "outcome": "inactive"},
      {"smiles": "CC1(C)[C@H](C(=O)O[C@H](C#N)c2cccc(Oc3ccccc3)c2)[C@@H]1/C=C(\\Cl)C(F)(F)F", "outcome": "inactive"},
      {"smiles": "O=C(CBr)c1ccc(O)cc1", "outcome": "inactive"},
      {"smiles": "O=c1[nH]c(=O)n(Cl)c(=O)n1Cl", "outcome": "inactive"},
      {"smiles": "Nc1ncn[nH]1", "outcome": "inactive"},
      {"smiles": "N#CCCC(Br)(C#N)CBr", "note": "(stereo not given)", "outcome": "inactive"},
      {"smiles": "COCCl", "outcome": "inactive"},
      {"smiles": "Cc1cc(Cl)ccc1O", "outcome": "inactive"},
      {"smiles": "O=C(NC(=O)c1c(F)cccc1F)Nc1cc(Cl)c(OC(F)(F)C(F)C(F)(F)F)cc1Cl", "note": "(stereo not given)", "outcome": "inactive"},
      {"smiles": "CC(C)N(C(=O)CCl)c1ccccc1", "outcome": "inactive"},
      {"smiles": "CC(O)(CS(=O)(=O)c1ccc(F)cc1)C(=O)Nc1ccc(C#N)c(C(F)(F)F)c1", "note": "(stereo not given)", "outcome": "inactive"},
      {"smiles": "CC(=Cc1ccccc1)[N+](=O)[O-]", "outcome": "inactive"},
      {"smiles": "O=C1c2ccccc2C(=O)C1C(=O)C(c1ccccc1)c1ccc(Cl)cc1", "note": "(stereo not given)", "AC50": "69.3 µM (active)"},
      {"smiles": "C=CC(Cl)CCl", "note": "(stereo not given)", "outcome": "inactive"},
      {"smiles": "CN(N=O)C(N)=O", "outcome": "inactive"},
      {"smiles": "O=C(O)C1(c2ccc3c(c2)OC[C@H](Cc2ccc(-c4ccccc4)cc2)[C@H]3O)CCCC1", "outcome": "inactive"},
      {"smiles": "O=S1OC[C@@H]2[C@H](CO1)[C@]1(Cl)C(Cl)=C(Cl)[C@@]2(Cl)C1(Cl)Cl", "note": "(stereo not given in full)", "outcome": "inactive"},
      {"smiles": "CCC[CH2][Sn]([CH2]CCC)([CH2]CCC)[CH2]CCC", "outcome": "inactive"},
      {"smiles": "O=[N+]([O-])c1ccccc1O", "outcome": "inactive"}
    ]}
  ]
}
